Assay results as given in PubChem BioAssay AID1745850 (National Center for Advancing Translational Sciences (NCATS), 2022).
Out of some 2,100 compounds screened, about 260 (12%) were called active. Inconclusive results (about 58%) are left out. This is one part of the list. Unmarked numbers belong to inactive results. Calls follow the shape of the dose curve; as a rule, active = well fitted cell-killing curve with a large enough effect; inconclusive = small, poorly fitted or top-dose-only effect, or effect the other way; inactive = flat fitted curve, though single readings scatter.

Assay: Viability Counterscreen for Confirmatory qHTS for Inhibitors of ATXN expression; also: nearly all actives have a fitted effect of over 50% in size
Details: HEK-293 ATXN2-luc cells viability, CellTiter-Fluor, 24 h; activity change, negative = cytotoxicity: at the top concentration
Outline: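 Luminescence read-out (SteadyGlo, 5 min) followed a 30 min Gly-Phe-AFC (25 uM final) viability fluorescence read. ATXN2-luciferase reporter cells were exposed 24 h to a dilution series. Medium-only wells served as the 100% inhibition reference.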
Potency is read from the fitted curve at half-maximal effect.

Row | SMILES | activity change, negative = cytotoxicity | Potency
1 | Cc1ccc(Cc2cnc(N3C(=N)SC(C)C3=O)s2)cc1 (centres undefined) | -8.77% | –
2 | CN(CC(=O)Nc1cccc(F)c1)CC(=O)Nc1cccc2ccccc12 | -16.6% [at 57.5 µM] | –
3 | COCCNc1nc(-c2cc(C)n(CCc3ccc(OC)cc3)c2C)cs1 | -24.1% [at 57.5 µM] | –
4 | COc1cc2cc(C(=O)NC(C)c3cccc4ccccc34)c(N)nc2cc1OC (centres undefined) | -8.62% | –
5 | Cc1ccc(Sc2nnc(Cc3ccccc3)c3ccccc23)cc1 | -20.7% [at 57.5 µM] | –
6 | COc1ccc(O)c(/C=N/NC(=O)CSc2nnc(C)n2-c2ccccc2)c1 | -23.6% | –
7 | Nc1ccn([C@@H]2O[C@H](CO)[C@@H](O)[C@@H]2O)c(=O)n1 | -10.9% | –
8 | O=C(Nc1cccnc1)C1Cc2c(-c3ccc4c(c3)OCO4)ccnc2O1 (centres undefined) | -4.94% | –
9 | Nc1ccc2c(c1)OC1(CCCC1)O2 | -8.89% | –
10 | Cc1nn(-c2ccccc2)c(N2CCCC2)c1/C=N/NC(=O)c1cc2ccccc2cc1O | -15.2% | –
11 | Cc1cccc(N2CCN(C(=O)CNC(=O)Cc3ccccc3)CC2)c1C | -15.8% | –
12 | CCN(CC)CCNc1ccc(CO)c2sc3ccccc3c(=O)c12 | – | 20 µM (active)
13 | Cc1ccc(NC(=O)C2CCN(S(=O)(=O)c3ccc(N4CCCC4=O)cc3)CC2)cc1Cl | -8.48% | –
14 | COc1ccc(OCCNC(=O)C2(C)CCN2Cc2ccc3ccccc3c2)cc1 (centres undefined) | -28.2% [at 57.5 µM] | –
15 | CN(C)CCCN(C(=O)c1ccc(S(=O)(=O)N(C)Cc2ccccc2)cc1)c1nc2cc3c(cc2s1)OCO3 | – | 25.1 µM (active)
16 | Cc1ccc(S(=O)(=O)c2nc(NCc3ccc4c(c3)OCO4)sc2Cl)cc1 | -19.2% [at 57.5 µM] | –
17 | CC(=O)c1ccc(N2CCN(CC(O)COC(c3ccccc3)c3ccccc3)CC2)cc1 (centres undefined) | -7.3% | –
18 | CCN(CC)CCC(=O)Nc1cccc2c1C(=O)c1ccccc1C2=O | – | 3.16 µM (active)
19 | CCN(CC)c1ccc(/C=C/c2cccc[n+]2C)c(OC)c1 | – | 12.6 µM (active)
20 | CCc1c(C)nc2ncnn2c1N1CCC(C(=O)Nc2ccc(C)cc2)CC1 | -16.8% [at 57.5 µM] | –
21 | O=C(NNCc1ccccc1)c1ccccc1 | -14.6% [at 57.5 µM] | –
22 | FC(F)(F)c1cc(-c2ccccn2)nc2cc(-c3ccccc3)nn12 | -8.59% [at 57.5 µM] | –
23 | Cc1cccc(OCCSc2nc3ncnc(N)c3[nH]2)c1 | -9.99% [at 57.5 µM] | –
24 | O=C(CN1C(=O)c2ccccc2S1(=O)=O)N1CCc2ccccc21 | -6.71% | –
25 | O=[N+]([O-])c1ccc(NC(c2ccccc2)c2ccc3cccnc3c2O)cc1 (centres undefined) | – | 7.94 µM (active)

Row | SMILES | activity change, negative = cytotoxicity | Potency
26 | O=C(N/N=C/c1ccccc1O)c1cccc(C(F)(F)F)c1 | -7.41% | –
27 | Cc1ccnc(N2C(=O)c3cccc4c([N+](=O)[O-])ccc(c34)C2=O)c1 | 4.13% [at 57.5 µM] | –
28 | Cc1ccc(C(=O)CN2C(=O)c3ccccc3S2(=O)=O)cc1 | 5.17% | –
29 | O=C(Cc1coc2cc3c(cc12)CCC3)OCC(=O)N1CCCC1=O | -16.8% [at 57.5 µM] | –
30 | CC[n+]1c(/C=C/c2c[nH]c3ccccc23)ccc2cc(C)ccc21 | – | 15.8 µM (active)
31 | Cc1ccc(/C=C2/CNC/C(=C/c3ccc(C)cc3)C2=O)cc1 | – | 11.2 µM (active)
32 | CCCc1cc(C(=O)Nc2ccc(C(=O)c3ccc(C)cc3)cc2)n(C)n1 | -29% | –
33 | N=c1n(CCN2CCCCC2)c2ccccc2n1CC(O)c1ccc(Cl)c(Cl)c1 (centres undefined) | – | 25.1 µM (active)
34 | O=C(NCC1CCCO1)c1cccc(Oc2ccc([N+](=O)[O-])cc2Cl)c1 (centres undefined) | -10.9% | –
35 | NNc1ncnc2sc3c(c12)CCC3 | -29.5% [at 57.5 µM] | –
36 | OCCNc1c2ccccc2nc2c(F)c(F)c(F)c(F)c12 | 19.5% [at 57.5 µM] | –
37 | CCCC(=O)N1CCCC(c2cc(C(=O)Nc3ccccc3)no2)C1 (centres undefined) | -12.5% [at 57.5 µM] | –
38 | Cn1c(SCC(=O)N/N=C/c2ccc([N+](=O)[O-])s2)nnc1-c1ccccc1 | – | 22.4 µM (active)
39 | CCCCOc1ccccc1NC(=O)Cn1c(-c2nonc2N)nc2ccccc21 | – | 11.2 µM (active)
40 | O=C(CSc1nc2ncc(Cl)cc2[nH]1)Nc1cccc(F)c1 | -14% [at 57.5 µM] | –
41 | Cc1cc(O)c(C(C)C)cc1N=Cc1ccccc1[N+](=O)[O-] | -7.78% [at 57.5 µM] | –
42 | O=C(CNC(=O)c1cccc(Br)c1)N/N=C/c1cc(Br)cc(Br)c1O | -26.1% [at 57.5 µM] | –
43 | CCCOc1ccccc1C1NC(=O)NC(C)=C1C(=O)OCc1ccccc1 (centres undefined) | -14% | –
44 | CCOC(=O)N1CCN(Cc2cc(Cl)c3cccnc3c2O)CC1 | -24.9% | –
45 | CC[C@@H]1C(c2cccc(Cl)c2)=NN(c2ccc(Br)cc2)[C@H]1C(=O)N1CCOC1=O | 11.8% [at 57.5 µM] | –
46 | CC(=O)C(C(C)=O)c1c(Cl)c(O)c(O)c2c(C(=O)c3ccccc3)coc12 | – | 12.6 µM (active)
47 | Cc1ccc2nc(NNC(=O)c3ccc(S(=O)(=O)N4CCc5ccccc5C4)cc3)sc2c1 | – | 10 µM (active)
48 | Cc1ccc(SC2=C(Sc3ccc(C)cc3)C(=O)c3ccccc3C2=O)cc1 | -12.3% [at 57.5 µM] | –
49 | Cn1nnnc1Sc1ncnc2scc(Br)c12 | – | 20 µM (active)
